GLS inh: blocks human kidney-isoform glutaminase activity; O94925; GLS enzymatic activity, qHTS titration; Potency, µM (top dose mostly 45.5 µM), inactives show at the highest dose activity change, negative = inhibition, hits mostly inhibitors; 0.21% of 410,000 active; note: % is set by controls: 0 for no effect and ±100 for the full control effect
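hKGA in 45 mM KH2PO4 (pH 8.2), 0.02% Tween-20 with compound, then 1mM L-Glutamine (stock as added) plus glutamate oxidase/HRP/Amplex red coupling mix. Fluorescence read initially and after 30 min at RT; signal change reflects glutamate formation.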
POLH inh: inhibitors of human DNA polymerase eta; Q9Y253; recombinant Pol eta, fluorescent DNA replication assay; Potency, µM (titrated, usually from 114 µM), for inactives: top-dose activity change, negative = inhibition, most hits filed as inhibitors; 1.2% of 390,000 active; note: % is set by controls: 0 for no effect and ±100 for the full control effect
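Fluorescent replication assay: 50 nM final substrate added after a 15 min room-temperature compound preincubation with 10 nM enzyme. Signal taken at 0 min and again at 10 min.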
APE1 inh: blocks human APE1 abasic DNA cleavage; P27695; recombinant APE1, TAMRA/BHQ-2 abasic DNA cleavage fluorescence; Potency, µM (top dose mostly 65.8 µM), without a hit: at the top dose activity change, negative = inhibition, actives largely listed as inhibitors; 0.35% of 350,000 active; AID 2517;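 note: plate controls were vehicle for no effect and reference inhibitor for full effect; nearly all actives have a fitted effect of over 55% in size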
Target sequence (P27695 whole entry, looked up): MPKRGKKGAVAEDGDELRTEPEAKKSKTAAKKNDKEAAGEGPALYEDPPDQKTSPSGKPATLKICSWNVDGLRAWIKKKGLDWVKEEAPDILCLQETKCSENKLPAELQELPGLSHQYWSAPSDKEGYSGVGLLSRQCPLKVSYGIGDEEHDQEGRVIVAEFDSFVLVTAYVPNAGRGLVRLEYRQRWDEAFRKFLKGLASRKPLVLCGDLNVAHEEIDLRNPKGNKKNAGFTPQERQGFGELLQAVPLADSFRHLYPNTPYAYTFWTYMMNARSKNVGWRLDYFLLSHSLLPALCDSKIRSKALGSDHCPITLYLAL
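Compound pre-exposure to 0.75 nM APE1, 15 min at ambient temperature. Reaction initiated with 50 nM TAMRA/BHQ-2 THF substrate, read immediately in kinetic mode, 525 nm excitation, 598 nm emission.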
POLI inh: blocks human DNA polymerase iota activity; 1% of 390,000 active; Pol iota fluorescent replication assay, 10 min; AID 588590; Potency, µM (highest dose often 115 µM), without a hit: at the top dose activity, negative = inhibition, most hits filed as inhibitors; Q9UNA4
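Fluorescent replication assay read twice, at 0 min and 10 min after adding 50 nM (final) substrate. Enzyme (10 nM) and compounds were first incubated 15 min at room temperature; enzyme-free buffer wells were negative controls.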
Pol beta inh: blocks human DNA polymerase beta activity | P06746 | Pol beta primer extension/strand displacement, fluorescence kinetic | Potency, µM (titrated, usually from 114 µM), inactives show at the highest dose activity change, negative = inhibition, actives largely listed as inhibitors | 1.3% of 340,000 active | AID 485314; note: % is set by controls: 0 for no effect and ±100 for the full control effect
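Pol beta (10 nM) and compounds were preincubated 15 min at room temperature, then 50 nM substrate (final) started primer extension/strand displacement. Reads were taken at 0 and 10 min; concentration-response data were fitted to a four-parameter Hill equation.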
Pol kappa inh: DNA polymerase kappa (human) inhibition; purified Pol kappa, fluorescent DNA synthesis assay, 10 min; Potency, µM (series often up to 107 µM), for inactives: top-dose activity, negative = inhibition, actives largely listed as inhibitors; Q9UBT6; AID 588579; 0.53% of 400,000 active; note: % is set by controls: 0 for no effect and ±100 for the full control effect
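10 nM Pol kappa preincubated 15 min at room temperature with compounds, then reaction started with substrate at 50 nM final. Fluorescence read kinetically at 0 and 10 min; buffer-only wells served as negative control.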
Numbers without * were called inactive; ? = inconclusive; . = no result shown; [ ] = dose if it differs, or a comment. The list is not random: actives were taken first. Their share in the collection is about 2.4%. Calls come from the whole dose curve; as a rule, active = well fitted curve in the direction sought with a large enough effect; inconclusive = small, poorly fitted or top-dose-only effect, or another doubt; inactive = no such curve, though single readings can be large; an effect the other way counts as inactive or inconclusive. Potency is the fitted concentration of half-maximal effect.

SMILES | GLS inh | POLH inh | APE1 inh | POLI inh | Pol beta inh | Pol kappa inh
Cc1cc(N(C)C)c(C)cc1/C=C/c1ccnc2ccccc12 | . | . | . | 89.1µM* | . | -19.4%
Cc1ccc(S(=O)(=O)Nc2nc(-c3ccccc3)cs2)cc1 | 9.3% | 11.4% | 5.6% | 84.7% | 6.0% | -0.6%
O=C(NCC(c1ccco1)N1CCCC1)c1ccc(S(=O)(=O)Nc2ccccc2Cl)cc1 (stereo unspecified) | 0.9% | ? | 17.4% | ? | . | 79.4µM*
COc1ccc(NC(=O)CSc2nnc(C)n2Cc2ccccc2)cc1 | -0.4% | 7.4% | -1.2% | 5.8% | -1.6% | -15.1%
CCN(CC)c1nc(N)c2c(N)nc(OC)cc2c1C#N | -4.4% | -14.1% | . | 8.91µM* | . | -17.1%
O=C(CCCCCCCC(=O)NNC(=O)Nc1ccccc1)NNC(=O)Nc1ccccc1 | -11.9% | -29.0% | 5.2% | ? | 31.6µM* | -31.7%
CCc1ccc(CNC(=O)c2cc3c(s2)-c2ccccc2OC3)cc1 | 9.6% | -4.5% | . | 79.4µM* | 50.1µM* | ?
Cc1cc([N+](=O)[O-])c2[nH]c(C(=O)N/N=C/c3ccccc3C(=O)O)c(-c3ccccc3)c2c1 | ? | 44.7µM* | -5.4% | 21.3% | 28.2µM* | -6.6%
C/C=C\C=C/C(=O)Nc1cccc(C2=NOC3(C2)C[C@H](C(N)=O)N(C(=O)Cc2ccc([N+](=O)[O-])cc2)C3)c1 (stereo partly specified) | -9.5% | -16.4% | 1.5% | 25.1µM* | -8.3% | -10.4%
O=[N+]([O-])c1ccccc1S(=O)(=O)Nc1ccc(-c2ccc(N3CCCC3)nn2)cc1 | -12.4% | 20µM* | 14.9% | ? | . | -29.9%
COc1ccc(C(=O)c2ccc(O)cc2)c(O)c1O | . | . | ? | . | . | 2.24µM*
CC1C/C(=C/c2ccco2)C(=O)/C(=C/c2ccco2)C1 (stereo unspecified) | . | . | 4.3% | . | 3.55µM* | .
Cc1ccc(N=Nc2c(N)[nH]n3c(=O)cc(-c4ccccc4)nc23)cc1 | 21.2% | -11.4% | -10.2% | 9.8% | 6.3% | -12.1%
CC(=O)c1c(C)[nH]c(C(=O)OCC(=O)NCc2ccc(Cl)cc2)c1C | -8.7% | -12.6% | 2.0% | -13.6% | . | -2.9%
S=c1[nH]nc(-c2cc(-c3ccccc3)n[nH]2)n1/N=C/c1c(Cl)cccc1Cl | -12.3% | 79.4µM* | -2.1% | 20µM* | 14.1µM* | ?
N#CC1=C2SCN(Cc3ccco3)CN2C(=O)CC1c1cccc2ccccc12 (stereo unspecified) | ? | -15.2% | 12.8% | ? | 44.7µM* | -25.4%
CC1CCCC(NC(=O)COC(=O)c2ccc([N+](=O)[O-])s2)C1C (stereo unspecified) | -0.2% | ? | ? | 89.1µM* | . | -18.7%
Cc1c(NC(=O)c2ccco2)cccc1-c1nc2cccnc2s1 | -5.2% | 44.7µM* | -6.5% | ? | -3.6% | -18.8%
CCn1cc(C(=O)NCCCOC)c2cc(OC)c(OC)cc2c1=O | -3.8% | -13.8% | 0.2% | -5.9% | 13.7% | 4.0%
Cc1cc(C)c2oc(-c3ccc(C)c(NC(=S)NC(=O)/C=C/c4ccco4)c3)nc2c1 | 7.8% | ? | -3.9% | -2.0% | 20µM* | -5.1%
CN(C)CCCNCCCNC(=O)/C(=N\O)c1ccccc1 | -2.4% | -4.5% | 1.8% | -13.1%[58.9 µM] | -2.0% | -9.8%
Cc1ccc2nc(-c3ccsc3)c(NC3CCCC3)n2c1 | 1.58µM* | -5.9% | 0.5% | 4.2% | 34.7% | -3.3%
CCc1ccc(S(=O)(=O)c2nnn3c2nc(Nc2ccc(NC(C)=O)cc2)c2sccc23)cc1 | ? | ? | . | 79.4µM* | -4.5% | -19.9%
COCCn1c(C)cc(/C=C(\C#N)C(=O)OCC(=O)N(C)c2c(N)n(Cc3ccccc3)c(=O)[nH]c2=O)c1C | 0.2% | -3.0% | 15.1% | 9.4% | . | -6.7%
CC(C)(C)NC(=O)C[C@H]1C[C@H](C(=O)N2CCCCC2)[C@@]2(CCc3ccccc3)c3[nH]c4cc(-c5ccco5)ccc4c3CCN2C1=O | -3.5% | -10.8% | 17.1% | ? | . | 18.4%
SMILES | GLS inh | POLH inh | APE1 inh | POLI inh | Pol beta inh | Pol kappa inh
O=C(Nc1cccc(Br)c1)C1CCCC1 | -9.0% | -14.2% | . | 16.8% | . | 10.6%
O=C1CC(C(=O)N2CCN(c3ccccc3Cl)CC2)CN1Cc1ccccc1 (stereo unspecified) | -0.3% | -10.7% | -5.9% | -20.8% | . | -10.8%
CC(C)Cc1ccc(S(=O)(=O)N2CCN(Cc3noc(CCC(=O)N4CCCCC4)n3)CC2)cc1 | 1.7% | -19.5% | . | 17.9% | 3.3% | 2.8%
Cc1c(C(=O)OC(C)C)sc(NC(=O)C2c3ccccc3Oc3ccccc32)c1C(=O)OC(C)C | -7.5% | -15.0% | . | 89.1µM* | ? | ?
FCCCOc1ccc(-c2ccnc(-c3ccccc3)n2)cc1 | -0.5% | -25.1% | -2.9% | 14.1% | 10.1% | -13.1%
Cc1cccc(Nc2nc3ccccc3s2)c1C | 10.7% | -18.1% | -2.6% | -3.2% | 15.7% | -13.6%
CC(=O)Nc1cccc(OCC(=O)Nc2sccc2C(N)=O)c1 | -0.2% | ? | -2.9% | 50.1µM* | -0.5% | -30.8%
Cc1cc(C(F)F)n2nc(C(=O)Nc3sc4c(c3C#N)CCC4)nc2n1 | 22.6% | 22.4µM* | 2.0% | 50.1µM* | ? | ?
CCn1c(C)cc(/C=C2/NC(=O)N(CC(=O)Nc3cccc(C)c3)C2=O)c1C | -0.4% | 10.2% | -1.7% | -0.5% | -1.8% | -24.6%
O=C(Nc1cccc(C2=NCCN2)c1)Nc1cccc(C2=NCCN2)c1 | 20.6% | 22.4µM* | . | 10.3% | . | 7.52µM*
O=c1cc(CSc2nnc(COc3ccccc3Cl)o2)nc2sccn12 | -1.0% | 11.2% | -1.8% | -7.6% | 35.5µM* | -1.0%
COc1ccc(Nc2ccccc2NC(=O)c2ccccc2Br)cc1 | 10µM* | -7.9% | 36.5% | 112.4% | 0.0% | -5.8%
CC1CCc2c(sc(NC(=O)CSc3ncn[nH]3)c2C#N)C1 (stereo unspecified) | -3.8% | -13.5% | 15.7% | 33.4% | 3.3% | 2.2%
Cc1ccc(S(=O)(=O)N2CCC(C(=O)OCC(=O)N3C(C)CCCC3C)CC2)cc1C (stereo unspecified) | 0.6% | -5.8% | . | . | . | .
CCCCCc1c2c(cc(O)c1C(=O)O)OC(=O)c1cc(C(=O)CCCC)c(OC)cc1O2 | 32.2% | 79.4µM* | ? | ? | . | -7.1%
O=C(C=Cc1cccc(O)c1)c1ccccc1O | 22.6% | -19.5% | . | ? | . | 0.2%
O=C(CCC1CC(=O)Nc2ccccc21)NCc1cccnc1 (stereo unspecified) | 1.6% | -16.1% | 3.7% | 4.9% | -14.9% | -6.8%
CCOc1ccc2nc(SCC(=O)NC(=O)NCc3ccco3)[nH]c2c1 | 0.9% | ? | -5.2% | ? | 50.1µM* | -22.6%
COc1ccc(-c2nc(SCC(=O)NCc3ccco3)c(-c3ccccc3)[nH]2)cc1OC | -2.9% | -1.9% | -1.5% | 10.4% | -19.7% | -5.8%

From PubChem BioAssay
